According to PubChem BioAssay AID2314 (National Center for Advancing Translational Sciences (NCATS), 2010):
Screen size: about 300,000 compounds; about 37,000 (12%) were called active. Cut-off read from the data, not from the text of the source: active = max response mostly above about 13% (no sharp cut-off); inactive = mostly below about 14%. Only a selection was taken, and actives are over-represented in it overall.

Test: Cycloheximide Counterscreen for Small Molecule Inhibitors of Shiga Toxin; note: read at 38.3 µM for the half of the compounds with a filed dose; 0% is about no effect
Settings: cell reporter, cycloheximide protein synthesis inhibition counterscreen; hits give high values

| SMILES | max response |
| --- | --- |
| CC(C)c1ccc(NC(=S)NC2CC3C=CC2C3)cc1 (centres undefined) | 51.4% (active) |
| O=C(COCc1cc(-c2ccc3c(c2)OCO3)on1)N1CCN(c2cccc(Cl)c2)CC1 | -2.82% (inactive) |
| CC1(C)C2CCC1(C)C(OC(=O)c1ccc(O)cc1)C2 (centres undefined) | -2.8% (inactive) |
| O=C(Nc1cccc(NC(=O)c2ccco2)c1)c1cnccn1 | 6.96% (inactive) |
| CCOCCCNc1c(CC)c(C)c(C#N)c2nc3ccccc3n12 | -2.64% (inactive) |
| COc1ccc(/C=C(/NC(=O)c2ccccc2)C(=O)Nc2cccc(C(=O)O)c2)cc1 | -3.46% (inactive) |
| O=C(Cc1c(Cl)cccc1Cl)NC1CC1 | -4.84% (inactive) |
| CC(C(=O)Nc1ccc(F)c(F)c1F)N1CCCCCC1 (centres undefined) | -2.23% (inactive) |
| O=C(CSc1nc2ccccc2[nH]1)c1cccs1 | 47.2% (active) |
| COc1ccc(NC(=O)/C(Cl)=C(/Cl)S(=O)Cc2ccc(C)cc2)cn1 (centres undefined) | -12.1% (inactive) |
| CCCCn1c(N)c(N(CCOC)C(=O)c2oc3ccc(OC)cc3c2C)c(=O)[nH]c1=O | -2.73% (inactive) |
| O=C(c1cccs1)N(Cc1cc2ccccc2[nH]c1=O)CC1CCCO1 (centres undefined) | -1.8% (inactive) |
| Cc1ccc2oc(=O)c3cnn(CC(=O)N4CCCCCC4)c3c2c1 | -10.3% (inactive) |
| CC(C)C(C)(C#N)NC(=O)CSc1nc2scc(-c3ccccc3)c2c(=O)[nH]1 (centres undefined) | -4.09% (inactive) |
| COc1ccc(-c2ccnc(SCC(=O)N3CCOCC3)n2)cc1 | 2.08% (inactive) |
| O=c1c2ccccc2nnn1CSc1nnnn1-c1ccccc1 | 67.5% (active) |
| CC1CCN(CCCn2c(SCC(=O)NC3CCCC3)nc3ccccc3c2=O)CC1 | -1.13% (inactive) |
| COc1ccc(C(=O)NC2CC2)cc1OC1CCN(Cc2cnn(C)c2)CC1 | -0.356% (inactive) |
| COc1ccc(NC(=O)c2sc(N3CCOCC3)nc2-c2ccccc2)c(OC)c1 | -2.89% (inactive) |
| Cc1ccnc(NC(=O)CCC(=O)N(CC(=O)NCCc2ccccc2)Cc2cccs2)c1 | -8.74% (inactive) |
| O=C(NCC1CCCO1)C1CCN(C2CCN(C(=O)C3CCCCC3)CC2)CC1 (centres undefined) | -2.3% (inactive) |
| CC(C)(C)c1ccc(/C=C/C(=O)Nc2ncccn2)cc1 | 65.3% (active) |
| CC(C)(C)NC(=O)COc1ccc(CNc2ccc3[nH]c(=O)[nH]c3c2)cc1 | -1.49% (inactive) |
| CC(=O)NC(CC(=O)O)c1ccc(F)cc1 (centres undefined) | -1.3% (inactive) |

| SMILES | max response |
| --- | --- |
| Cc1c(-c2nn(C)c(=O)c3ccccc23)oc2ccc(F)cc2c1=O | -8.42% (inactive) |
| COC(=O)C1=C(O)/C(=C/c2ccc(OCC(=O)Nc3ccccc3)cc2)N=C1C | -5.16% (inactive) |
| CN(C)c1ccc(S(=O)(=O)NCC(=O)NCC2CCCCC2)cc1[N+](=O)[O-] | -5.92% (inactive) |
| O=C(NNC(=S)NC1CCCCC1)c1ccccc1Cl | 5.48% (inactive) |
| C=CCn1c(SCc2ccc(Cl)c(Cl)c2)nnc1C(CO)NC(=O)c1ccc(OC)cc1 (centres undefined) | 3.34% (inactive) |
| Cc1ccccc1Nc1nc(N)nc(CSc2nnc3ccccn23)n1 | 13.9% (active) |
| O=[N+]([O-])c1cc(S(=O)(=O)Nc2cccc(Cl)c2)ccc1N=Nc1c(O)[nH]c2ccccc12 | -1.65% (inactive) |
| CC(=O)Nc1ccc(NC(=S)NC(=O)c2ccc([N+](=O)[O-])c(C)c2)cc1 | 17.1% (active) |
| CC(C(=O)N=Nc1c(O)n(C)c2ccc(Br)cc12)n1cnc2ccccc2c1=O (centres undefined) | 1.79% (inactive) |
| Cc1c(Cl)c([N+](=O)[O-])nn1CCCC(=O)NC(C)c1ccccc1 (centres undefined) | 0.248% (inactive) |
| COC(=O)C(NC(C)=O)(Nc1nc2c(s1)CCCC2)C(F)(F)F (centres undefined) | -2.42% (inactive) |
| COc1ccc(NC(=O)CNC(=O)Cn2ccc3ccccc3c2=O)c(OC)c1 | -1.76% (inactive) |
| O=C(Nc1ccc(OCC(=O)N2CCOCC2)cc1)c1cc(F)c(F)cc1Cl | 2.51% (inactive) |
| CC(C)CCNC(=O)C(C)N(C(=O)Cn1nnc(-c2ccc(F)cc2)n1)C1CCCC1 (centres undefined) | -1.9% (inactive) |
| O=C(CN1CCOCC1)Nc1c(Cl)cc(Cl)cc1Cl | -2.9% (inactive) |
| CN(C)[C@@H]1C(=O)C(C(N)=O)=C(O)[C@@]2(O)C(=O)C3=C(O)c4c(O)ccc(Cl)c4[C@@H](O)[C@H]3C[C@@H]12 | 3.73% (inactive) |
| COC(=O)c1ccc(NC(=O)C(C)N2C(=O)c3ccccc3C2=O)cc1 (centres undefined) | -1.97% (inactive) |
| COc1ccc(-n2c(C)cc(C(=O)CN3C(=O)NC4(CCc5ccccc54)C3=O)c2C)cc1 (centres undefined) | 3.03% (inactive) |
| S=C(NCCc1ccccc1)Nc1ccccc1 | 52.7% (active) |
| Cc1cc(/C=C2/SC(=O)N(CC(=O)N3CCCC3)C2=O)c(C)n1C | -2.09% (inactive) |
| COC(=O)[C@]1(S(=O)(=O)c2ccccc2)C[C@@H]2ON=C(c3ccc(OC)cc3)[C@@H]2C1 | 12.7% (inactive) |
| Fc1cc(F)c2nc(Nc3nc4c(F)cccc4s3)sc2c1 | 13.2% (active) |
| Nc1[nH]c(=S)nc2nc(-c3ccccc3)c(-c3ccccc3)nc12 | -2.36% (inactive) |
| COc1ccc(-c2nonc2NC(=O)c2oc3ccc(F)cc3c2C)cc1OC | 4.29% (inactive) |

| SMILES | max response |
| --- | --- |
| N[C@@H](Cc1ccccc1)C(=O)N1CCC(C(=O)NCC(=O)Nc2ccc(F)cc2)CC1 | 10.8% (inactive) |
| COCCNC(=O)Nc1ccc2nc(-c3ccco3)c(-c3ccco3)nc2c1 | -4.08% (inactive) |
| Cc1ccc(S(=O)(=O)N2CCN(C)CC2)cc1C(=O)NC1CCCCC1 | -0.406% (inactive) |
| CC(C)OC(=O)CN1C(=O)c2ccccc2C1=O | 0.757% (inactive) |
| CCN(CC)c1ccc(NC(=O)c2ccc(Cl)nc2)cc1 | 16.7% (active) |
| C/C(=N\NC(=O)Cc1ccc(Cl)cc1)c1ccccn1 | -1.28% (inactive) |
| CC(C)(C)c1ccc(C(=O)NCc2nnc(SCC(=O)N3CCCc4ccccc43)n2-c2ccccc2)cc1 | -1.48% (inactive) |
| O=S(=O)(c1ccccc1)c1nc(Cc2ccccc2)oc1N1CCOCC1 | -5.23% (inactive) |
| O=C(NCCCN1CCOCC1)c1cc(-c2ccc(Cl)cc2)on1 | -2.13% (inactive) |
| [O-][N+]12CCCCC1CCCC2CO (centres undefined) | -2.81% (inactive) |
| CN1CCN(S(=O)(=O)c2cccc(C(=O)Nc3cccc(S(N)(=O)=O)c3)c2)CC1 | 5.45% (inactive) |
| Cc1ccc(Nc2nc(CSc3nnc(-c4ccncc4)n3-c3ccccc3C)cs2)cc1 | 6.52% (inactive) |
| CCSc1nc2sc3c(c2c(=O)[nH]1)CC(C)(C)OC3 | 0.89% (inactive) |
| COC(=O)c1ccccc1N=Nc1c(C)[nH][nH]c1=O | -1.54% (inactive) |
| CC(C)(C)c1ccc(OC(=O)N2CCCCC2)cc1 | 54.1% (active) |
| O=C(CNC(=O)c1ccc(F)cc1)c1ccccc1 | 30% (active) |
| O=C(NCc1csc(-c2cccs2)n1)C1CC1 | 49.8% (active) |
| O=C(NCc1ccc2c(c1)OCO2)c1cc2c(s1)CS(=O)(=O)C2 | -5.16% (inactive) |
| Cc1cccc(NC(=O)c2ccc3ccccc3n2)n1 | 56.4% (active) |
| Cc1nc(CNS(=O)(=O)c2cccnc2)cs1 | -2.9% (inactive) |
| COC(=O)c1sccc1NN1C(=O)c2ccccc2C1=O | 28.6% (active) |
| CCOc1ccc(NC(=O)CC(Cc2ccc(Cl)cc2)C(=O)O)cc1 (centres undefined) | -1.1% (inactive) |
| O=C(CN1C(=O)c2ccccc2C1=O)NCc1ccc(C(=O)O)cc1 | -4.14% (inactive) |
| Cc1nn(C)cc1/C=N/NC(=O)c1sc2ccccc2c1Cl | 4.94% (inactive) |

| SMILES | max response |
| --- | --- |
| CCCOc1ccc(C(=O)C(CCC(CNCC)C(=O)c2ccc(OCCC)cc2)CNCC)cc1 (centres undefined) | -10% (inactive) |
| Cn1nc(-c2ccc(Cl)cc2)c2cc(C(=O)NCc3ccco3)sc21 | -3.6% (inactive) |
| CC(=O)N(CCCN(C)C)c1nc2ccc(C)cc2s1 | 7.76% (inactive) |
| COc1ccc(C(=O)NCc2nnc(SCC(=O)NC3=NCCS3)n2C)cc1 | -2.2% (inactive) |
| O=C(Oc1cccc(N2C(=O)C3C4c5ccccc5C(c5ccccc54)C3C2=O)c1)c1ccco1 (centres undefined) | -4.24% (inactive) |
| COc1ccc(NC(=O)ON=C2c3ccccc3-c3ccccc32)cc1 | 36.1% (active) |
| Cc1sc2nc(SCC(N)=O)n(C)c(=O)c2c1C | -2.39% (inactive) |
| CCCCC(c1nnnn1CS(=O)(=O)c1ccc(C)cc1)N1CCC(C(N)=O)CC1 (centres undefined) | -6.32% (inactive) |
| COC(=O)c1cc(Cl)c(NC(=O)c2ccco2)cc1OC | 3.33% (inactive) |
| O=C(COc1ccccc1)Nc1ccc(C(=O)N2CCCC2)cc1 | 37.5% (inactive) |
| Cn1c(Cn2nnc3ccccc32)nnc1SCC(=O)c1ccccc1F | 1.74% (inactive) |
| CC1CCCCC1NC(=O)C1CCCN1S(=O)(=O)c1cccc2nsnc12 (centres undefined) | 3.55% (inactive) |
| COc1cccc(CNS(=O)(=O)c2cc3c(cc2C)n(C)c(=O)c(=O)n3C)c1 | -2.63% (inactive) |
| CCC(=O)Nc1ccc(-c2ccc(N3CCCCC3)nn2)cc1 | 42.9% (active) |
| CCCn1c(=O)c(C(=O)Nc2cc(C)ccn2)c(O)c2ccccc21 | 9.34% (active) |
| c1ccc2c(C[n+]3csc4ccccc43)cccc2c1 | 9.31% (inactive) |
| Cc1ccc(OS(=O)(=O)c2ccc(-c3csc(C)n3)s2)c(C)c1 | 1.06% (inactive) |
| Cc1ccc(Cl)c(NC(=O)CN2CCN(C=O)CC2)c1 | 5.32% (inactive) |
| Cc1ccc2[nH]cc(CCCN3C(=O)c4ccccc4C3=O)c2c1 | 10.1% (active) |
| COc1cccc(C2SCC(=O)N2c2cccc(C)c2)c1OC (centres undefined) | -0.463% (inactive) |
| Cc1ccc2c(c1)c1ncn(CCC3=CCCCC3)c(=O)c1n2C | -3.65% (inactive) |
| NC(=O)Cc1ccc2c(c1)[nH]c1ccccc12 | 4.3% (inactive) |
